Laboratory results as given in PubChem BioAssay AID588852 (The Scripps Research Institute Molecular Screening Center, 2011).
In all, about 360,000 compounds went through this assay and about 4,600 (1.3%) were called active. The sample as a whole holds a higher share of actives than the screen did. A number with no mark means an inactive call.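 Rule for the calls: active = percent inhibition above its own plate's cutoff, namely the mean of that plate's compound wells plus 3 SD; inactive = the rest.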

The compounds below were run against Muscarinic acetylcholine receptor M1 (Homo sapiens) (UniProt P11229) (assay: human M1 muscarinic receptor antagonists, primary screen, CHO-K1 cells, Fluo-8 calcium fluorescence, 1536-well (AID 588852;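 note: peak over basal fluorescence ratio during 140 s after agonist addition; 0% = ACh EC80 plus DMSO and 100% = DMSO alone without agonist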)). Conditions: CHO-K1 hM1, Fluo-8 calcium fluorescence, ACh EC80 antagonist; at 3 µM; active compounds read high.
Sequence of Muscarinic acetylcholine receptor M1 (Homo sapiens) (P11229 whole entry, looked up): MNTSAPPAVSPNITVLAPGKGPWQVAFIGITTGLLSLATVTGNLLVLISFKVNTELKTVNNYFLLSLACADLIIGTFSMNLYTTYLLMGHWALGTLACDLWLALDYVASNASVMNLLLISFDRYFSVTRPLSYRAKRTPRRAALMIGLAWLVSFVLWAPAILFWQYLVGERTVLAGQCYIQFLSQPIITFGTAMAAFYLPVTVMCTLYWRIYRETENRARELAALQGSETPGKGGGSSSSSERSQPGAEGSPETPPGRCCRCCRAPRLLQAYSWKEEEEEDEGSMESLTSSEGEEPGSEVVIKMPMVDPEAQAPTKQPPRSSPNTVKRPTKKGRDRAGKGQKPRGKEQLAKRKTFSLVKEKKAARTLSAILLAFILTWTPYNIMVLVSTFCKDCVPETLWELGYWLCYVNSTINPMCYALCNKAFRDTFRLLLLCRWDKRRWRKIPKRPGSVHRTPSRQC

Structure (SMILES) | inhibition
COc1ccc(-c2nc3ccc(Br)cn3c2Cc2ccc(C)cc2)cc1OC | -18.2%
CC(NC(=O)COc1cccnc1[N+](=O)[O-])c1ccc(Cl)cc1Cl (stereo unspecified) | 42.6% (active)
Cc1ccc(S(=O)(=O)NCC(=O)N(CC(=O)NCC2CCCO2)c2cccc(F)c2)cc1 (stereo unspecified) | -7.09%
COc1ccc(-c2ccc(C(=O)NCCN3CCOCC3)c3occc23)c(C)c1 | 1.54%
COc1ccc(NC(=O)COC(=O)C2COc3ccccc3O2)cc1 (stereo unspecified) | -2.48%
CC(=O)c1cccc(OCc2cc(C(=O)NC(C)Cc3cccnc3)no2)c1 (stereo unspecified) | 18.6%
CN1CCN(CCCCOc2ccccc2-c2ccccc2)CC1 | -6.34%
CN(CC1CCCN(CCc2cccc(C(F)(F)F)c2)C1)C(=O)c1ccc2nc[nH]c2c1 (stereo unspecified) | 84.4% (active)
Cc1ccc(S(=O)(=O)NC(C)C(=O)NCc2ccc(Cl)cc2)cc1 (stereo unspecified) | 5.87%
CN(Cc1ccc(F)cc1)C(=O)COc1ccc2ccccc2c1 | 24.7% (active)
C[C@@H]1CN([C@@H](C)CO)C(=O)CCCn2nncc2CO[C@H]1CN(C)Cc1ccc(C(F)(F)F)cc1 | -8.15%
O=C(Nn1cnnc1)c1cc(Cl)ccc1Cl | -9.41%
Cc1ccc(C)c(N2CCN(C(=O)CCCn3c(=O)c4cccn4c4cccnc43)CC2)c1 | -0.03%
O=C(NN1C(=O)C2C3C=CC(O3)C2C1=O)c1ccccc1 (stereo unspecified) | -6.53%
CCCC[C@@H]1CN=C(N)N1CCc1cccc(F)c1 | 18.6%
O=C(CSc1nc2ccccc2c(=O)n1CCCO)N1CCc2ccccc21 | -9.53%
O=C(c1ccccc1)C(O)(CN1CCCCC1)c1ccccc1 (stereo unspecified) | 1.74%
Cc1nn(CCCC(=O)NCc2ccccc2Cl)c(=O)c2nccn12 | -19.9%
Nc1ncnc2c1ncn2[C@@H]1O[C@H](C(=O)NCC(F)(F)F)[C@@H](O)[C@H]1O | -26.1%
c1ccc(Cc2c(-c3ccco3)nc3c4ccccc4ccn23)cc1 | -25.9%
Nc1nc2c(ncn2[C@@H]2O[C@H](CNCc3ccc(OCCCN4CCOCC4)cc3)[C@@H](O)[C@H]2O)c(=O)[nH]1 | -12.3%
O=C(NNS(=O)(=O)c1ccc(Cl)cc1)C1CCN(Cc2ccccc2)CC1 | 57.4% (active)

Structure (SMILES) | inhibition
Cc1ccc(CN(C)C[C@@H]2OCc3cnnn3CCCC(=O)N([C@@H](C)CO)C[C@H]2C)cc1 | -6.67%
CSc1ncccc1C(=O)NCC(c1ccco1)N1CCCCC1 (stereo unspecified) | 34.8% (active)
CCN1CCN(CCCCOc2ccccc2F)CC1 | -2.84%
Cc1ccccc1NC(=O)CSC1=NCCN1 | -2.31%
CCOC(=O)/C(N=Nc1cc(C(=O)O)cc(C(=O)O)c1)=C(\O)CCl | -12%
C/C(=N\NC(=O)c1ccc2ccccc2c1)c1cccnc1 | -15.4%
CCCCC[C@@H]1C=C(C(=O)OCC)[C@H](c2ccccc2)N1S(=O)(=O)c1ccc(C)cc1 | 7.33%
CCc1ccc(NC(=O)C(=O)N/N=C(\C)CC(=O)NCCOC)cc1 | -7.5%
COc1cccc(/C=N/Nc2cc(C)nc(-c3ccccc3O)n2)c1O | 37% (active)
CCOC(=O)[C@H]1[C@H]2COc3ccccc3[C@@H]2N2C(=O)CN(Cc3ccccc3)C(=O)[C@@]12C | 7.51%
CCOc1ccc(CN2CCN(Cc3ccc(C)o3)CC2CCO)cc1 (stereo unspecified) | 0.92%
COc1ccccc1-c1cnn2c(N3CCOCC3)cc(C)nc12 | -0.68%
Cc1cc(C)cc(OCC(=O)Nc2ccc(S(=O)(=O)Nc3ccccn3)cc2)c1 | -5.97%
CCN(CCCCOC(=O)c1ccc(OC)c(OC)c1)C(C)Cc1ccc(OC)cc1 (stereo unspecified) | 91.6% (active)
Cc1ccc(-c2ccnc3nc(Sc4ncc(C(F)(F)F)cc4Cl)nn23)cc1 | -1.4%
O=c1[nH]c2ccccc2n1C1CCN(CCOc2ccccc2)CC1 | 78.4% (active)
Cc1nn(-c2ccccc2)nc1C(=O)OCC(=O)N1CCCCC1C (stereo unspecified) | 3.01%
CCOc1ccc(OCc2ccc(C(=O)N(C)c3ccccc3)o2)cc1 | -7.87%
CCSC1=NCCN1S(=O)(=O)c1ccc(F)cc1 | 7.85%
CC(/C=C/c1ccccc1)=N\NC(=O)C1CC1(C)c1ccccc1 (stereo unspecified) | -3.18%
CN1CCN(CCCNC(=O)c2ccc(/C=C3\Oc4ccccc4N(Cc4ccc(Cl)cc4)C3=O)cc2)CC1 | 53.5% (active)
CC(C)N(Cc1ccccc1)C(=O)COC(=O)c1ccccc1SCC(=O)N1CCCC1 | 32.7% (active)

Structure (SMILES) | inhibition
N#CC1(NC(=O)COC(=O)CSc2ccc(F)cc2)CCCCC1 | -5.4%
CCN(CC)CCN(C(=O)c1ccc2c(c1)CCCC2)c1nc2c(OC)cccc2s1 | 14.3%
CN(C)Cc1ccccc1C1(O)c2ccccc2CSc2ccccc21 (stereo unspecified) | 20.6%
COc1ccccc1CNC(=O)CCCn1c(=O)c2ccccc2n(CC(=O)NC2CCCC2)c1=O | -13.2%
CCc1noc(C)c1C(=O)N1CCCSC1=Nc1ccccc1OC | 3.24%
CCc1ccc(C(=O)OCC(=O)NCC(F)(F)F)cc1 | -11.6%
Cn1cc(CN2CCCCC2c2ccccn2)c(-c2ccc3c(c2)OCCO3)n1 (stereo unspecified) | -3.05%
CCc1nc2ccc(C(=O)N3CCN(S(=O)(=O)CC)CC3)cn2c1N(C=O)CCC(C)C | -13.9%
Cc1ccc(-c2nc3ccc(Br)cn3c2Cc2ccccc2C(F)(F)F)cc1 | -2.72%
COc1ccccc1C(=O)NC(CCSC)C(=O)N1CCN(C(C)=O)CC1 (stereo unspecified) | -18.2%
O=C(NC1CC1)C1=C[C@H](c2coc3ccccc3c2=O)C[C@H](OCCCCO)O1 | -2.15%
CC(=O)c1c(O)cc2n(c1=O)-c1ccc(Cl)cc1C2(C)C | -13.4%
CN(C)CCOc1ccc(Cl)cc1C(C)(C)C | 66.2% (active)
O=C(CCNc1n[nH]c(=O)[nH]c1=O)N/N=C\c1ccc(Br)cc1 | -20%
CC(C(=O)Nc1ccc(S(=O)(=O)N2CCCC2)cc1)N(C)Cc1ccc(F)cc1 (stereo unspecified) | 53.5% (active)
Cc1ccc2cc(CCNC(=O)c3ccc4c(c3)OCO4)c(=O)[nH]c2c1 | -6.75%
CC1CCN(CCCn2c(SCC(=O)NC3CCCC3)nc3ccccc3c2=O)CC1 | 31.2% (active)
COCC(=O)N1CCCC(C(=O)c2ccc(C(F)(F)F)cc2)C1 (stereo unspecified) | -12.9%
O=C(NC1CCCCC1)c1ccc2c(=O)n(CC3CCCO3)c(=O)[nH]c2c1 (stereo unspecified) | -13.8%
CCOC(=O)c1ccc(N2C(=O)CC(N3CCC(C(=O)OCC)CC3)C2=O)cc1 (stereo unspecified) | 2.05%
O=C(COC(=O)/C=C/c1ccc(Br)o1)Nc1cccc(S(=O)(=O)N2CCOCC2)c1 | -15.6%
Cc1cc(C)n(CC(=O)Nc2ccc([N+](=O)[O-])cc2)n1 | -1.63%

Structure (SMILES) | inhibition
CCC1Sc2ccc(S(=O)(=O)CCC(=O)NCc3cccs3)cc2NC1=O (stereo unspecified) | -5.05%
Cc1ccccc1CNC(=O)CCC(=O)N1Cc2ccccc2Oc2ncccc21 | -0.29%
CCCC(=O)N1CCC1(C)C(=O)Nc1ccc(-n2cncn2)cc1 (stereo unspecified) | -15.8%
O=C(O/N=C(/c1ccccc1)c1ccncc1)c1ccccc1[N+](=O)[O-] | 0.78%
Cc1nc2cc(NC(=O)Nc3cccc(F)c3)ccc2n1C | -17.2%
CCOc1ccccc1CN1CCN(C2CCC2)CC1CCO (stereo unspecified) | -17.7%
CCC1C(=O)NCCN1C(=O)c1ccc2nc(Cc3ccc(OC)cc3)oc2c1 (stereo unspecified) | -5.11%
COc1ccccc1Oc1ccc(S(=O)(=O)Nc2cccnc2)cc1 | 35.1% (active)
Nc1cc(C(F)(F)F)ccc1N1CCOCC1 | 3.72%
COc1c(C)cc(C(O)c2ncc(-c3cccc(C(F)(F)F)c3)[nH]2)cc1C (stereo unspecified) | -5.01%
CCC(=O)Nc1ccc2c(c1)nc(CCN1CCN(c3ccccn3)CC1)n2C | 41.9% (active)
COc1ccccc1N1CCN(CC(=O)Nc2ccnn2C2CCCC2)CC1 | -12.8%
O=C(c1ccc2c(c1)N(Cc1ccc(F)cc1)C(=O)c1ccccc1S2(=O)=O)N1CCN(c2ccccn2)CC1 | -3.64%
CCOC(=O)Nc1ccc2c(c1)N(C(=O)CCCl)c1ccccc1[S@]2=O | -17.2%
Cc1ccc(S(=O)(=O)NCCC(=O)NC2CCN(Cc3ccccc3)CC2)cc1 | -6.1%
CC(=O)Nc1ccc(CN2CCC(Oc3ccc(C(=O)N4CCCC4)cc3)CC2)cc1 | 53.8% (active)
CC(=O)c1ccc(N2CCN(C(=O)c3ccc4nc[nH]c4c3)CC2)cc1 | -1.75%
Cc1nc2c(OCc3cccc(Cl)c3)cccn2c1N(C)CC1CC1 | 68.1% (active)
CC(C(=O)NC1CCCCC1)N1C(=O)c2cccc3cccc1c23 (stereo unspecified) | 8.39%
O=C(Cn1cnc2ccccc2c1=O)NCC1COc2ccccc2O1 (stereo unspecified) | -3.89%
